From PubChem BioAssay (Tox21)
Values joined by “and” are separate entries in the source; they are usually repeats but may differ in a detail not shown here. Equal values may be shown once. Records with an inconclusive call do not appear. Active and inactive are the calls of the source. Unless noted, calls come from the whole dose curve; as a rule, active = well fitted curve in the direction sought with a large enough effect in the repeat runs; inconclusive = weak or mixed curves; inactive = no such curve, though single readings can be large; an effect the other way counts as inactive or inconclusive.

Assays:
[1] = qHTS assay to test for compound auto fluorescence at 535 nm (green) in HEK293 cells (AID 720680)
[2] = qHTS assay to test for compound auto fluorescence at 460 nm (blue) in HEK293 cell free culture (AID 720681); note: potency is the fitted concentration of half-maximal effect
Method in brief: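 Compounds were added to cell-free DMEM with 10% FBS and fluorescence read directly. The blue channel used 405 nm excitation and 460 nm emission, with triamterene as the reference fluorophore.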

[3] = qHTS assay to test for compound auto fluorescence at 535 nm (green) in HEK293 cell free culture (AID 720682)
Method in brief: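 No cells present: wells hold DMEM supplemented with 10% FBS, into which compound or vehicle is pinned. Green emission is then recorded (485 nm excitation, 535 nm emission) and scaled to fluorescein.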

[4] = qHTS assay to test for compound auto fluorescence at 590 nm (red) in HEK293 cell free culture (AID 720683)
Method in brief: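 Cell-free wells of DMEM with 10% FBS received compound, and intrinsic fluorescence was read at excitation/emission 540/590 nm. Values expressed as equivalence to Rose Bengal sodium.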

[5] = qHTS assay to test for compound auto fluorescence at 590 nm (red) in HepG2 cell free culture (AID 720684)
Method in brief: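 Rose Bengal sodium served as the reference for red signal. Test compounds were dispensed into serum-containing MEM (10% FBS) without cells, and plates were read at 540/590 nm.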

[6] = qHTS assay to test for compound auto fluorescence at 535 nm (green) in HepG2 cell free culture (AID 720686)
[7] = qHTS assay to test for compound auto fluorescence at 460 nm (blue) in HepG2 cells (AID 720687)
Method in brief: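 HepG2 cells in MEM with 10% FBS, attached overnight at 37 C, were exposed to compound or DMSO for 1 hr at 37 C, 5% CO2. Blue fluorescence was read at 405/460 nm, with triamterene as reference fluorophore.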

[8] = qHTS assay to identify small molecule antagonists of the glucocorticoid receptor (GR) signaling pathway - cell viability counter screen (AID 720693); note: nearly all actives have a fitted effect of over 55% in size
[9] = qHTS assay for identifying genotoxic compounds that show differential cytotoxicity against isogenic chicken DT40 cell lines with known DNA damage response pathways - wild type cell line (AID 743012); note: nearly all actives have a fitted effect of over 60% in size; note: potency is the fitted concentration of half-maximal effect
Method in brief: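 Viability by ATP luminescence (CellTiter-Glo, 30 min RT) after 40 h compound treatment at 37 C/5% CO2, using 300 parental DNA repair-proficient DT40 cells per well.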

[10] = qHTS assay for identifying genotoxic compounds that show differential cytotoxicity against isogenic chicken DT40 cell lines with known DNA damage response pathways - Rad54/Ku70 mutant cell line (AID 743015); note: nearly all actives have a fitted effect of over 60% in size; note: potency is the fitted concentration of half-maximal effect
[11] = qHTS assay to identify small molecule antagonists of the androgen receptor (AR) signaling pathway - cell viability counter screen (AID 743033; note: nearly all actives have a fitted effect of over 45% in size; note: potency is the fitted concentration of half-maximal effect)
[12] = qHTS assay to identify small molecule antagonists of the androgen receptor (AR) signaling pathway using the MDA cell line - cell viability counter screen (AID 743041; note: nearly all actives have a fitted effect of over 45% in size)
Method in brief: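 Cytotoxicity counter screen: MDA-kb2 AR-luc cells, compound + R1881, 16 h, 37C, 0% CO2; CellTiter-Fluor added at 15.5 h, fluorescence read after 30 min.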

[13] = target: Glucocorticoid receptor (Homo sapiens) (UniProt P04150); test: qHTS assay to identify small molecule agonists of the glucocorticoid receptor (GR) signaling pathway (AID 720691; active = well fitted activation curve with a large enough effect in the signal ratio in the repeat runs, not every such curve was filed as active; the % refers to the signal ratio)
Method in brief: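 Agonist-mode qHTS in HeLa cells stably expressing a glucocorticoid-response-element beta-lactamase reporter. Fluorescence intensity read with FRET substrate (2 h, room temperature) after 18 h compound treatment at 37 C.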

[14] = target: Glucocorticoid receptor (Homo sapiens) (UniProt P04150); test: qHTS assay to identify small molecule antagonists of the glucocorticoid receptor (GR) signaling pathway (AID 720692; active = well fitted inhibition curve with a large enough effect in the signal ratio in the repeat runs, not every such curve was filed as active; the % refers to the signal ratio)
Method in brief: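 Inhibition of dexamethasone-driven (5 nM final) beta-lactamase expression was measured in GRE-reporter HeLa cells over 18 h at 37C. Fluorescence was read after 2 h with the B/G FRET substrate at room temperature.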

[15] = qHTS assay for identifying genotoxic compounds that show differential cytotoxicity against isogenic chicken DT40 cell lines with known DNA damage response pathways - Rev3 mutant cell line (AID 743014); note: nearly all actives have a fitted effect of over 55% in size; note: potency is the fitted concentration of half-maximal effect
[16] = target: Androgen receptor (Homo sapiens) (UniProt P10275); test: qHTS assay to identify small molecule antagonists of the androgen receptor (AR) signaling pathway (AID 743035; active = well fitted inhibition curve with a large enough effect in the signal ratio in the repeat runs, not every such curve was filed as active; the % refers to the signal ratio)
Method in brief: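 Antagonist mode: AR-bla HEK293 cells co-treated with test compounds and agonist R1881 for 16 h at 37C, 5% CO2. Beta-lactamase activity read as FRET fluorescence after 2 h room-temperature substrate loading.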

[17] = target: Androgen receptor (Homo sapiens) (UniProt P10275); test: qHTS assay to identify small molecule agonists of the androgen receptor (AR) signaling pathway (AID 743036; active = well fitted activation curve with a large enough effect in the signal ratio in the repeat runs, with a control signal flat, not every such curve was filed as active; the % refers to the signal ratio)
Method in brief: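 Quantitative HTS of the Tox21 10K library in HEK293 cells bearing a stably integrated UAS-controlled beta-lactamase reporter. Compound exposure lasted 16 h at 37C. Reporter activity was detected by FRET substrate fluorescence after 2 h at room temperature.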

[18] = target: Androgen receptor (Homo sapiens) (UniProt P10275); test: qHTS assay to identify small molecule agonists of the androgen receptor (AR) signaling pathway using the MDA cell line (AID 743040; note: nearly all actives have a fitted effect of over 20% in size)
Method in brief: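 Luciferase read-out, ONE-Glo, 30 min RT. Cells: MDA-kb2 AR-luc, MMTV promoter with AR and GR response elements. Compound exposure 16 h, 37C, 0% CO2, after 5 h pre-incubation. qHTS agonist mode.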

[19] = target: Androgen receptor (Homo sapiens) (UniProt P10275); test: qHTS assay to identify small molecule antagonists of the androgen receptor (AR) signaling pathway using the MDA cell line (AID 743042; note: nearly all actives have a fitted effect of over 55% in size)
Method in brief: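 MDA-kb2 breast carcinoma cells carrying MMTV-luciferase (AR/GR responsive) were co-treated with compounds and the agonist R1881 for 16 h at 37C. Inhibition read as ONE-Glo luminescence; CellTiter-Fluor fluorescence measured in parallel for cytotoxicity.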

Measured: Potency

Chain of Androgen receptor (Homo sapiens) (P10275 whole entry, looked up): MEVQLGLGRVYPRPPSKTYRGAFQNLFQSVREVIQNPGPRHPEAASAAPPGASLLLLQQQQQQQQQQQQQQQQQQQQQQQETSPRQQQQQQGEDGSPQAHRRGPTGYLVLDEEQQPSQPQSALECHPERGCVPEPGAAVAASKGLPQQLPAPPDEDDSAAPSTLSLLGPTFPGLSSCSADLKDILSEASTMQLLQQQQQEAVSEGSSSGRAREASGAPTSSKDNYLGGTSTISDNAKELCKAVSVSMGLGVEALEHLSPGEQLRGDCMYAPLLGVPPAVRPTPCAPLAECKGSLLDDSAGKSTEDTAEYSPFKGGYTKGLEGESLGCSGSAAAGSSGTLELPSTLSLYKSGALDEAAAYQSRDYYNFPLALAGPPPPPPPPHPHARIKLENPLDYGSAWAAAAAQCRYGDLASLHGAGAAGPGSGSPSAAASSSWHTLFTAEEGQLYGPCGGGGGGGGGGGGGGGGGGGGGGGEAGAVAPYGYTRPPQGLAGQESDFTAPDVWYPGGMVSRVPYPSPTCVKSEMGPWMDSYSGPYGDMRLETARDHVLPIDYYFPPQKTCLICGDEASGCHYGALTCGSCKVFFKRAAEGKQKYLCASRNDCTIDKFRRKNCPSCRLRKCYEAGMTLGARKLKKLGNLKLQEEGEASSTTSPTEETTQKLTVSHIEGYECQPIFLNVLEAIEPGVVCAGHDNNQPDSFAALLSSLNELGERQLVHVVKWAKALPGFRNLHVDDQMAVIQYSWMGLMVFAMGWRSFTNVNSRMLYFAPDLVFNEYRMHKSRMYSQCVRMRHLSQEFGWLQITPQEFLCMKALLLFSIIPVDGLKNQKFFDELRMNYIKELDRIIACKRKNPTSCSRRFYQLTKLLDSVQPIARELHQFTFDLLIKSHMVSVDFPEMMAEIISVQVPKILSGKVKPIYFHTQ
Chain of Glucocorticoid receptor (Homo sapiens) (P04150 whole entry, looked up): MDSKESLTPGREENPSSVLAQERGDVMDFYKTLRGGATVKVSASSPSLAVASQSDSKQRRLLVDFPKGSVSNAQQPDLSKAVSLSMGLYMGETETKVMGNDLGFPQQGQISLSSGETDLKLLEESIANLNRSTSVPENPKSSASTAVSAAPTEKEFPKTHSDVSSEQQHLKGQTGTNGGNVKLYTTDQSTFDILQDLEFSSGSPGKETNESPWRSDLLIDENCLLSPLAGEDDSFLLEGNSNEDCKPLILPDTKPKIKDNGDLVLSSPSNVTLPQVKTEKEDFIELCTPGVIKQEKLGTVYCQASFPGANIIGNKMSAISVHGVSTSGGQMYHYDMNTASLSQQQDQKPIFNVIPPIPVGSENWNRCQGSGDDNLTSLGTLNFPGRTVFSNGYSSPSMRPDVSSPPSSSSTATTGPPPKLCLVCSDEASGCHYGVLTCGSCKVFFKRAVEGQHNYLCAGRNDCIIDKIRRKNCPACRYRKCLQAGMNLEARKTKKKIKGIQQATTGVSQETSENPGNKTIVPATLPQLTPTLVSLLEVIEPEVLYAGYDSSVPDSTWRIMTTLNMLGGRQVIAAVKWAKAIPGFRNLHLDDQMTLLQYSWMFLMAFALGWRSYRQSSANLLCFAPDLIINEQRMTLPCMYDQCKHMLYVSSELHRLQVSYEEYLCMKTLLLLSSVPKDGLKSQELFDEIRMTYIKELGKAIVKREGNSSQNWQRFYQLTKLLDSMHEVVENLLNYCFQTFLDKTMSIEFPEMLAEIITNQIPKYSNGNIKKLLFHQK

Cc1c(-c2cccnc2)c2ccccc2n1CCCCC(=O)O
not listed: [13] | [14] | [15] | [16] | [17] | [18] | [19]
inactive: all other assays above

CC(C)(C)N
not listed: [16] | [17] | [18] | [19]
inactive: all other assays above

CC[C@H](NC(C)C)[C@H](O)c1ccc(O)c2[nH]c(=O)ccc12
active: [2] 14.1 µM
inactive: all other assays above

O=C(O)COCC(=O)O
not listed: [7] | [15] | [16] | [17] | [18] | [19]
inactive: all other assays above

CC1(C)CC(O)CC(C)(C)N1[O]
not listed: [11] | [13] | [14] | [16] | [17] | [18] | [19]
inactive: all other assays above

CCc1cnc(C(=O)O)c(C(=O)O)c1
not listed: [13] | [14] | [15] | [16] | [17] | [18] | [19]
inactive: all other assays above

CC(C)CCCCCOC(=O)CS
active: [9] 61.1 µM | [15] 54.5 µM | [10] 54.5 µM
not listed: [7] | [16] | [17] | [18] | [19]
inactive: all other assays above

CC(C)C[C@H](NC(=O)[C@H](Cc1ccccc1)NC(=O)c1cnccn1)B(O)O
inactive: [1] | [2] | [3] | [4] | [5] | [6] | [7] | [13]
active: [9] 13.3 nM and 11.9 nM | [15] 13.3 nM and 9.4 nM | [10] 11.9 nM and 10.6 nM | [11] 0.0076 µM

Cc1ccc2ccccc2c1[N+](=O)[O-]
not listed: [9] | [10] | [14] | [15] | [16] | [17] | [18] | [19]
inactive: all other assays above
